Structures are written as SMILES. Hit rate of the full screen: of about 360,000 compounds, about 25,000 (6.9%) were called active. Roughly 9% stayed inconclusive and do not appear here. The list comes from a sample in which actives are over-represented; it also holds similar structures and randomly drawn compounds. Unmarked numbers belong to inactive results. The call rests on the fitted dose curve; in most records, active means well fitted inhibition curve with a large enough effect; inconclusive means small, poorly fitted or top-dose-only effect; inactive means flat fitted curve, though single readings scatter.
Potency means the concentration at half of the fitted maximal effect.

Chain of Luciferin 4-monooxygenase (Photinus pyralis) (P08659 whole entry, looked up): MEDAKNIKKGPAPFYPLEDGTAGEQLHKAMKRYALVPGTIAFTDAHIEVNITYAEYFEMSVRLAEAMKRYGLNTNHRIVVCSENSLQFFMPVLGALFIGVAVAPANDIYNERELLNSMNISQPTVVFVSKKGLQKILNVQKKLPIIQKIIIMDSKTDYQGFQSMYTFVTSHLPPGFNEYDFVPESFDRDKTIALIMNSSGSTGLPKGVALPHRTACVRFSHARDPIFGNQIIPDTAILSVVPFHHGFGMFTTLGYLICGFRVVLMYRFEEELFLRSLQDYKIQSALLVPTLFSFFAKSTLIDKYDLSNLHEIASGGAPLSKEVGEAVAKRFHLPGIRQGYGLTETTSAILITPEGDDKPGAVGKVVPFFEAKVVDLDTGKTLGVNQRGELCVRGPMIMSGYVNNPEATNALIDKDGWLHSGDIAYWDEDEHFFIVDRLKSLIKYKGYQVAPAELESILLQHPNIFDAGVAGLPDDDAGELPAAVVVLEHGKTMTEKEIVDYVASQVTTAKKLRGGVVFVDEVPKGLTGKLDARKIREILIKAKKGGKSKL

This assay concerns the target Luciferin 4-monooxygenase (Photinus pyralis) (UniProt P08659). The assay is described as follows: qHTS profiling assay for firefly luciferase inhibitor/activator using purifed enzyme and Km concentrations of substrates (counterscreen for miR-21 project). Further: nearly all actives have a fitted effect of over 55% in size.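 On activity change, negative = inhibition: plate controls were vehicle for no effect and reference inhibitor for full effect.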 The settings on record: purified FLuc, luminescence inhibition; series mostly up to 57.5 µM; activity change, negative = inhibition: at the top concentration. An outline of the steps: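 Purified P. pyralis luciferase (10nM final) with 10uM D-luciferin and 10uM ATP (Km levels) in 50mM Tris acetate pH 7.5, 10mM Mg acetate, 0.01% Tween-20, 0.05% BSA; qHTS 6-point titration, ~60 µM downward; luminescence read.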
On to `CCOC(=O)c1cnc(SCC(=O)Nc2ccccc2C(=O)OC)nc1N`, for which the “activity change, negative = inhibition” value was -17.3%.
With `COc1cc(Cl)c(C)cc1Nc1nnc(-n2nc(C)cc2C)c2ccccc12`, the “activity change, negative = inhibition” value is 0.688%.
For the compound `COc1ccc(C2CC(c3cccs3)=NN2c2nc(C)c(C(C)=O)s2)cc1OC` (configuration not stated), the “activity change, negative = inhibition” value is 2.84%.
On to `CCC1=Nc2cc(C(=O)NCC(C)c3ccccc3)ccc2Sc2ccc(C)cc21` (configuration not stated), for which the “activity change, negative = inhibition” value is -8.78%.
Turning to `CCC(=O)Nc1ccc2nc(SCC(=O)N3CCc4ccccc43)sc2c1`, the “activity change, negative = inhibition” value was -6.93%.
The same measure, in the same setting: for `CCOc1ccc(NC(=O)CN(C)C(=O)Cn2c(=O)cnc3ccccc32)cc1OCC` the value was 3.02%.
For `O=S(=O)(c1cccc(-c2nnc3n2CCCCC3)c1)N1CCOCC1`, the “activity change, negative = inhibition” value was -2.77%.
In the case of `O=S(=O)(NCc1ccco1)c1cnc(Cl)c(Cl)c1`, the “activity change, negative = inhibition” value is -0.879%.
As to `CCc1ccc(NC(=O)Nc2ccncc2)cc1`, the Potency is 9.53 µM (active).
The same measure, in the same setting: for `CC(C)c1ccc(NC(=S)NC2CC3C=CC2C3)cc1` (configuration not stated) the value was 10.7 µM (active).
For the compound `O=C(NN=C1CCC(=NNC(=O)c2cccnc2)CC1)c1cccnc1`, the “activity change, negative = inhibition” value was 2.4%.
Regarding `Cc1ccc2[nH]c(=O)c(CC(=O)O)c(-c3ccccc3)c2c1`, the “activity change, negative = inhibition” value was -8.3%.
As for `CCOC(=O)N1CCN(C(=O)CNC(=O)Cc2ccc(Cl)cc2)CC1`, the “activity change, negative = inhibition” value was 2.66%.
As to `Cc1cc(/C=C2/SC(=O)N(CC(=O)N3CCCC3)C2=O)ccc1N1CCOCC1`, the Potency was 16.9 µM (active).
In the case of `COc1ccc(Nc2nc(=O)[nH]nc2C)cc1`, the “activity change, negative = inhibition” value was 10.5%.
As for `Cc1c(NC(=O)CSc2nnc(-c3cccnc3)n2N)c(=O)n(-c2ccccc2)n1C`, the “activity change, negative = inhibition” value is 5.52%.
Same read-out and setting: for `O=C(c1ccccc1)N1N=C(c2ccccc2O)CC1c1ccc(Br)cc1` (configuration not stated) the value was -0.906%.
With `Cc1c(Cl)cccc1-c1ccc(CNCCCSc2nnnn2C)o1`, the “activity change, negative = inhibition” value is -8.45%.
`CCc1ccc(NC(=O)c2nn(-c3ccc(C)cc3)c(=O)n(C)c2=O)cc1`: the “activity change, negative = inhibition” value is -1.09%.
Take `Cc1ccc(C(=O)COc2cccc(NC(=O)c3ccco3)c2)cc1`: the Potency is 23.9 µM (active).
As for `CSCC[C@H](NC(=O)OC(C)(C)C)C(=O)N/N=C/c1cc2ccc(C)cc2nc1Cl`, the “activity change, negative = inhibition” value is 1.83%.
`CCN(C(=O)CSc1nnc(-c2ccc(OC(F)F)cc2)n1N)C1CCS(=O)(=O)C1` (configuration not stated): the “activity change, negative = inhibition” value is -1.63%.
In the case of `O=C(CCc1nc2ccccc2c(=O)[nH]1)OCC(=O)c1cccc(Cl)c1`, the “activity change, negative = inhibition” value is 7.71%.
With `COc1ccc(-c2nn(-c3ccccc3)cc2/C=N/Nc2ccccn2)cc1OC`, the Potency was 10.7 µM (active).
`O=C(Nc1ccncc1)c1c(F)cccc1F`: the “activity change, negative = inhibition” value is -3.22%.
As to `Cc1cccc(NC(=O)c2cc3c(C)nn(-c4ccccc4)c3s2)c1`, the “activity change, negative = inhibition” value is -2.33%.
`COc1ccc(NC(=O)Cn2cc(C(=O)c3ccncc3)c(=O)c3cc(C)ccc32)cc1Cl`: the “activity change, negative = inhibition” value is 5.88%.
As for `COC(=O)C1C(=O)c2c([nH]c(C(=O)OCCSC)c2C)CC1C` (configuration not stated), the Potency was 7.57 µM (active).
On to `CCCOC(=O)Nc1ccccc1C(N)=O`, for which the “activity change, negative = inhibition” value is 3.69%.
The same measure, in the same setting: for `Cc1ccccc1CN1CCC(CNC(=O)c2cc3ccc4cccnc4c3[nH]2)CC1` the value was -4.76%; for `O=C(Nc1ccc(O)c(-c2nc3ccccc3o2)c1)c1ccc(-c2cccc(Cl)c2)o1`, 3.47%.
Consider `CCOC(=O)c1cccc(NS(=O)(=O)c2cc(-c3cnc(C)o3)ccc2OC)c1`, for which the “activity change, negative = inhibition” value is -15.8%.
On to `O=C(Nc1ccc2c(c1)OCCO2)c1ccc(Cl)c(S(=O)(=O)N2CCCCC2)c1`, for which the Potency was 13.5 µM (active).
As to `Cc1ccc(NC(=O)c2cc3ccccc3o2)cc1`, the Potency was 3.38 µM (active).
Turning to `Cc1ccc(S(=O)(=O)c2nc(NCCCn3ccnc3)sc2Cl)cc1`, the “activity change, negative = inhibition” value is 1.48%.
On to `COc1cc(/C=N\NC(=O)C2C(=O)NCC2c2ccccc2)cc(OC)c1O` (configuration not stated), for which the “activity change, negative = inhibition” value was 5.59%.
The same measure, in the same setting: for `CCOc1ccc(S(=O)(=O)Nc2ccc3oc4c(c3c2)CC(C)CC4)cc1` (configuration not stated) the value was -12.4%.
Turning to `O=C(CC1N=C2c3ccccc3N=C(SCc3cccc(Cl)c3)N2C1=O)NCc1ccc2c(c1)OCO2` (configuration not stated), the “activity change, negative = inhibition” value was -9.72%.
For `Cn1c(=O)c(C(=O)Nc2ncccn2)c(O)c2ccccc21`, the Potency was 21.3 µM (active).
As for `CCCn1c(C(O)c2ccc(OCC)cc2)nc2ccccc21` (configuration not stated), the “activity change, negative = inhibition” value was 4.37%.
In the case of `Cc1ccccc1CSCCNC(=O)C1CCN(S(=O)(=O)Cc2ccccc2)CC1`, the “activity change, negative = inhibition” value is -7.53%.
For `O=C(Nc1ccc(Cl)cc1)Nc1ccc(Oc2cccnc2)nc1`, the “activity change, negative = inhibition” value is -28.9%.
Turning to `CC(C)Nc1nnc(SCC(=O)c2c[nH]c3ccccc23)s1`, the “activity change, negative = inhibition” value was -11.3%.
For the compound `Nc1ccc(-c2sc(N)nc2-c2ccccc2)cc1`, the “activity change, negative = inhibition” value was -1.44%.
`O=C(Cc1ccccc1)Nc1cccc(C(=O)N/N=C/c2ccco2)c1`: the “activity change, negative = inhibition” value is -27.1%.
Regarding `CC(C)CNC(=O)CC(c1ccccc1)c1c(O)ccc2ccccc12` (configuration not stated), the “activity change, negative = inhibition” value was 8.33%.
With `CCS(=O)(=O)c1ncc(N(Cc2ccc(F)cc2)Cc2ccco2)c(C(=O)Nc2cc(C)ccc2C)n1`, the “activity change, negative = inhibition” value was 0.246%.
Turning to `CC1CCN(c2nc3ccc(C(=O)N4CCN(c5ccccc5)CC4)cc3s2)CC1`, the Potency was 23.9 µM (active).
With `Cc1cc(/C=C2\SC(=Nc3ccc(N4CCOCC4)cc3)N(C)C2=O)c(C)n1-c1cccnc1`, the “activity change, negative = inhibition” value is -18.2%.
Same read-out and setting: for `COC(=O)Cn1cc(/C=C/[N+](=O)[O-])c2ccccc21` the value was -8.37%.
On to `CC1CCN(C(=O)c2ccc3c(=O)n4c(nc3c2)CCCCC4)CC1`, for which the “activity change, negative = inhibition” value is 2.48%.
With `CCC(=O)N1CCc2cc(Br)cc(S(=O)(=O)Nc3ccc(C)cc3C)c21`, the “activity change, negative = inhibition” value was -2.76%.

Values taken from PubChem BioAssay AID588342 (National Center for Advancing Translational Sciences (NCATS), 2011).
